Assay [1] can be described thus: small molecules captured by biotinylated probe aFSTL3 – biochemical, small-molecule microarray, fluorescence 635/667, stem cell growth factor project, primary screen (AID 1064).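 Note: measures binding of the biotinylated anti-FSTL3 antibody to printed compounds.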 The settings on record: higher = more signal.
The nature of assay [2]: binders from COS7 lysate, DM2A8 probe, primary screen, torsin A project, cell lysate, small-molecule microarray, fluorescence 635/667 (AID 1065). The note with it: higher = more signal, COS7 lysate expressing mutant human TOR1A.
Assay [3] can be described thus: small molecules captured by biotinylated probe aFGF2 – biochemical, small-molecule microarray, fluorescence 635/667, stem cell growth factor project, primary screen (AID 1067).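 Note: measures binding of biotinylated aFGF2 protein to printed compounds on slides; z-score merges feature fluorescence and signal-to-noise across triplicate slides.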 The note with it: higher = more signal.
Assay [4] in a line: small molecules captured by biotinylated probe aFGF10 – biochemical, small-molecule microarray, fluorescence 635/667, stem cell growth factor project, primary screen (AID 1071).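 Note: score merges 667 nm spot intensity and signal to noise from triplicate slides.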 The note with it: higher = more signal.
Assay [5] has as its target Neurogenic locus notch homolog protein 2 (Homo sapiens) (UniProt Q04721). Put plainly: small molecules binding Notch2 protein – biochemical, small-molecule microarray, 635 nm fluorescence, stem cell growth factors, primary screen (AID 1073). The settings on record: higher = more signal.
For assay [6], the target named is Pro-neuregulin-1, membrane-bound isoform (Homo sapiens) (UniProt Q02297). The experiment in a line: small molecules binding neuregulin-1 protein – biochemical, small-molecule microarray, fluorescence 635/667, psychiatric disease protein project, primary screen (AID 1075).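 Note: score combines 667 nm spot fluorescence with signal to noise.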 The note with it: NRG1 binding, 635 nm fluorescence, higher = more signal.
In assay [7] the test system is Neuregulin-1 EGF-like domain. The experiment in a line: small molecules binding NRG1 EGF domain – biochemical, small-molecule microarray, 635 nm fluorescence, primary screen (AID 1081).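 Note: binding of the protein to compounds printed on small-molecule microarray slides.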 The settings on record: higher = more signal.
The nature of assay [8]: FRG1 expression reporter modulators in myotubes – cell-based, C2C12 myotubes, firefly/Renilla luciferase, luminescence, FRG1 inhibition for FSHD, primary screen (AID 1084). The settings on record: FRG1 promoter luciferase, higher = more signal, called active from +8 up or from −8 down.
The nature of assay [9]: small molecules captured by biotinylated probe aFST – biochemical, small-molecule microarray, fluorescence 635/667, stem cell growth factor project, primary screen (AID 1086).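 Note: score merges 667 nm fluorescence with signal-to-noise of each printed compound spot.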 The settings on record: higher = more signal.
Assay [10] is described as follows: binders of probe aHhip on microarray, primary screen, stem cell growth factor project, biochemical, small-molecule microarray, fluorescence 635/667 (AID 1087).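 Note: score merges spot fluorescence at 667nm with spot signal to noise ratio.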 The note with it: higher = more signal.
The test system of assay [11] is PRMT1 (protein arginine N-methyltransferase 1). Put plainly: small molecules binding arginine methyltransferase PRMT1 – biochemical, small-molecule microarray, 635 nm fluorescence, primary screen (AID 1088).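 Note: binding of Prmt1 protein to compounds spotted on small-molecule microarray slides.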 The note with it: higher = more signal.
Assay [12] is described as follows: growth effects on S. cerevisiae YJM789 – YJM789 clinical isolate, OD600, 24 h, basal, primary screen (AID 1089).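 Note: growth of clinical yeast isolate S. cerevisiae YJM 789 seeded 1000 cells per well; test concentration not given here.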 The settings on record: higher = more signal, called active from +8 up or from −8 down.
The nature of assay [13]: S. pombe growth modifiers, basal conditions – strain 972, OD600, 24 h, no modulator, primary screen (AID 1090).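 Note: basal condition with compound alone and no growth modifier present; test concentration not given here.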 The settings on record: S. pombe 972 growth, higher = more signal, called active from +8 up or from −8 down.
The nature of assay [14]: budding yeast growth modifiers under rapamycin – strain BY4716, OD600, 96 h, primary screen (AID 1091). Note: test concentration not given here. The settings on record: S. cerevisiae BY4716 + rapamycin, higher = more signal, called active from +8 up or from −8 down.
Assay [15] addresses Torsin-1A-interacting protein 2 (Homo sapiens) (UniProt Q8NFQ8). Put plainly: small molecules binding lysate-expressed LULL1 – cell lysate, human LULL1 lysate, 635/667 nm fluorescence, primary screen (AID 1092).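 Note: probe is lysate of COS7 cells overexpressing human LULL1; score merges per-feature 667 nm fluorescence with signal-to-noise.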 The note with it: small-molecule microarray, hLULL1 lysate binding, 635 nm fluorescence; higher = more signal.
A short description of assay [16]: optical density change of DRC41 E. coli – strain DRC41, OD650, 24 h, E. coli filamentation project, primary screen (AID 1093).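 Note: MC1000 strain lacking acrAB efflux and sulA so SOS filamentation is blocked; test concentration not given here.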 The note with it: E. coli DRC41 growth, higher = more signal, called active from +8 up or from −8 down.
Assay [17] is described as follows: probe aLefty2 binding to arrayed compounds – biochemical, biotinylated probe, 635/667 nm fluorescence, primary screen (AID 1094).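 Note: score merges spot fluorescence near 667 nm with spot signal-to-noise ratio.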 The note with it: small-molecule microarray, higher = more signal.
For assay [18], the system named is Noggin (protein binding on small-molecule microarray). Put plainly: small molecules binding Noggin protein – biochemical, 635/667 nm fluorescence, primary screen (AID 1095).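 Note: score merges 667 nm feature fluorescence with signal to noise over triplicate slides.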 The settings on record: 635 nm fluorescence, higher = more signal.
In assay [19] the target is Neurogenic locus notch homolog protein 3 (Homo sapiens) (UniProt Q9UM47). Put plainly: small molecules binding NOTCH3 protein – biochemical, 635/667 nm fluorescence, primary screen (AID 1096). The settings on record: small-molecule microarray, 635 nm fluorescence, higher = more signal.
Assay [20] in a line: probe aEGFR binding to arrayed compounds – biochemical, biotinylated probe, 635/667 nm fluorescence, primary screen (AID 1097).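 Note: probe is a biotinylated anti-EGFR antibody binding compounds printed on slides; score combines fluorescence near 667 nm and signal to noise of each spot.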 The note with it: small-molecule microarray, higher = more signal.

Nine compounds from PubChem BioAssay can be followed below.

Active and inactive are the calls of the source.

Neurogenic locus notch homolog protein 3 (Homo sapiens), sequence (Q9UM47 whole entry, looked up): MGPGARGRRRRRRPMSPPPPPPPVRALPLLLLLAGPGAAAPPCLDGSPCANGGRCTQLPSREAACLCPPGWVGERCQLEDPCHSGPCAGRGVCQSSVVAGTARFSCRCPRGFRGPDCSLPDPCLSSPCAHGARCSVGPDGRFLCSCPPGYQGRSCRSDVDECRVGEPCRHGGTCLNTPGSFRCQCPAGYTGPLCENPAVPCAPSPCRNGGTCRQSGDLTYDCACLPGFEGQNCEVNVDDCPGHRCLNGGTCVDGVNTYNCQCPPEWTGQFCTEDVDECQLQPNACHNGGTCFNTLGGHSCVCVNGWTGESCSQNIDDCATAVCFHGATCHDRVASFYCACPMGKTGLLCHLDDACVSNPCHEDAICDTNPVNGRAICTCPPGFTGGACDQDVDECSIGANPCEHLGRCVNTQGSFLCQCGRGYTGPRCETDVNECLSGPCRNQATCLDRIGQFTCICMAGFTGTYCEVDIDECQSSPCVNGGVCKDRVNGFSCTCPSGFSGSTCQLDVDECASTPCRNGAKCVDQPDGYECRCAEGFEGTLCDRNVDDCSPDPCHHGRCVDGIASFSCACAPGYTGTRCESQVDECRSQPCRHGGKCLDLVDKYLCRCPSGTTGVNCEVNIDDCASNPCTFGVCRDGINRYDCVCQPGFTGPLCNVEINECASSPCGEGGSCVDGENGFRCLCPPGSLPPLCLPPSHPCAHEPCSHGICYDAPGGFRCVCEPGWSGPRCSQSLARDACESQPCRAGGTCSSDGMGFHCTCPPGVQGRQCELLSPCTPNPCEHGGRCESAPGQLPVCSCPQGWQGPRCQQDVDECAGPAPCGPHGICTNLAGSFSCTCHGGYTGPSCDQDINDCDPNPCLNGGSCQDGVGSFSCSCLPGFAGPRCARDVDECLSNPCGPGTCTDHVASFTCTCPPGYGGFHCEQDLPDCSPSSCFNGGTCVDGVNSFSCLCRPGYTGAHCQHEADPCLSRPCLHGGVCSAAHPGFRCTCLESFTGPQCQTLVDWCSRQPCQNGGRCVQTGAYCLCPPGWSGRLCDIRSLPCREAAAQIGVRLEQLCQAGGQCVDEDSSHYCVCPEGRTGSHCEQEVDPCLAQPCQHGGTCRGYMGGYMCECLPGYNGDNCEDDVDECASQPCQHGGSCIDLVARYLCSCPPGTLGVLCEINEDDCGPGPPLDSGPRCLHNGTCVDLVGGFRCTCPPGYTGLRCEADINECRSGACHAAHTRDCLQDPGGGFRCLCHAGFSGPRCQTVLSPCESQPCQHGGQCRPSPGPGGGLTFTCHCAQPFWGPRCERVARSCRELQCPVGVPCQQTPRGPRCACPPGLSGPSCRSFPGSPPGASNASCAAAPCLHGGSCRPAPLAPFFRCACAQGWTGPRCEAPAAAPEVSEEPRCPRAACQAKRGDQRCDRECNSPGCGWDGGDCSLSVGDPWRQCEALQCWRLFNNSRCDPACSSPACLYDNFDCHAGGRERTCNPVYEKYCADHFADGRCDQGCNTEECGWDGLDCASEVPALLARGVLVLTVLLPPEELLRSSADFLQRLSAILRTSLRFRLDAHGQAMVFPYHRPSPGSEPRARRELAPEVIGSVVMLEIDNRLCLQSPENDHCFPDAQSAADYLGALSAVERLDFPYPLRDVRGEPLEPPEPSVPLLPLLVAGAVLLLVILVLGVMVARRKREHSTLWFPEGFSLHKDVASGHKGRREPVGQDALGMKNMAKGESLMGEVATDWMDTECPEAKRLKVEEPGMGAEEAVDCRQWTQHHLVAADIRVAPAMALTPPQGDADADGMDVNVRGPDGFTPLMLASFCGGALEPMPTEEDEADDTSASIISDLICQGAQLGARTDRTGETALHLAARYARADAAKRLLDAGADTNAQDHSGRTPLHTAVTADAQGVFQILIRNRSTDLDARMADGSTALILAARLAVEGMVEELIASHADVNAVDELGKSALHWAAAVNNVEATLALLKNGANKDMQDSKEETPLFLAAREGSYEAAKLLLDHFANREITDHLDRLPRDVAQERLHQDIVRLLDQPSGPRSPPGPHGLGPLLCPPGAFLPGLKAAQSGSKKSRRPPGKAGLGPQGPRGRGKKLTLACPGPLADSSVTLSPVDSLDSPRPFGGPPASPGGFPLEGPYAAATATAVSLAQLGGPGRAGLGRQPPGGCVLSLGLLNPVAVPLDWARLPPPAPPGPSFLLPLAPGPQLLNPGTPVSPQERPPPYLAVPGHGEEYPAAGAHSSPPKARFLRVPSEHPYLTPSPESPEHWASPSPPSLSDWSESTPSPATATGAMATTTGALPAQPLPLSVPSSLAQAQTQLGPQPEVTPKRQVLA
Neurogenic locus notch homolog protein 2 (Homo sapiens), sequence (Q04721 whole entry, looked up, canonical isoform): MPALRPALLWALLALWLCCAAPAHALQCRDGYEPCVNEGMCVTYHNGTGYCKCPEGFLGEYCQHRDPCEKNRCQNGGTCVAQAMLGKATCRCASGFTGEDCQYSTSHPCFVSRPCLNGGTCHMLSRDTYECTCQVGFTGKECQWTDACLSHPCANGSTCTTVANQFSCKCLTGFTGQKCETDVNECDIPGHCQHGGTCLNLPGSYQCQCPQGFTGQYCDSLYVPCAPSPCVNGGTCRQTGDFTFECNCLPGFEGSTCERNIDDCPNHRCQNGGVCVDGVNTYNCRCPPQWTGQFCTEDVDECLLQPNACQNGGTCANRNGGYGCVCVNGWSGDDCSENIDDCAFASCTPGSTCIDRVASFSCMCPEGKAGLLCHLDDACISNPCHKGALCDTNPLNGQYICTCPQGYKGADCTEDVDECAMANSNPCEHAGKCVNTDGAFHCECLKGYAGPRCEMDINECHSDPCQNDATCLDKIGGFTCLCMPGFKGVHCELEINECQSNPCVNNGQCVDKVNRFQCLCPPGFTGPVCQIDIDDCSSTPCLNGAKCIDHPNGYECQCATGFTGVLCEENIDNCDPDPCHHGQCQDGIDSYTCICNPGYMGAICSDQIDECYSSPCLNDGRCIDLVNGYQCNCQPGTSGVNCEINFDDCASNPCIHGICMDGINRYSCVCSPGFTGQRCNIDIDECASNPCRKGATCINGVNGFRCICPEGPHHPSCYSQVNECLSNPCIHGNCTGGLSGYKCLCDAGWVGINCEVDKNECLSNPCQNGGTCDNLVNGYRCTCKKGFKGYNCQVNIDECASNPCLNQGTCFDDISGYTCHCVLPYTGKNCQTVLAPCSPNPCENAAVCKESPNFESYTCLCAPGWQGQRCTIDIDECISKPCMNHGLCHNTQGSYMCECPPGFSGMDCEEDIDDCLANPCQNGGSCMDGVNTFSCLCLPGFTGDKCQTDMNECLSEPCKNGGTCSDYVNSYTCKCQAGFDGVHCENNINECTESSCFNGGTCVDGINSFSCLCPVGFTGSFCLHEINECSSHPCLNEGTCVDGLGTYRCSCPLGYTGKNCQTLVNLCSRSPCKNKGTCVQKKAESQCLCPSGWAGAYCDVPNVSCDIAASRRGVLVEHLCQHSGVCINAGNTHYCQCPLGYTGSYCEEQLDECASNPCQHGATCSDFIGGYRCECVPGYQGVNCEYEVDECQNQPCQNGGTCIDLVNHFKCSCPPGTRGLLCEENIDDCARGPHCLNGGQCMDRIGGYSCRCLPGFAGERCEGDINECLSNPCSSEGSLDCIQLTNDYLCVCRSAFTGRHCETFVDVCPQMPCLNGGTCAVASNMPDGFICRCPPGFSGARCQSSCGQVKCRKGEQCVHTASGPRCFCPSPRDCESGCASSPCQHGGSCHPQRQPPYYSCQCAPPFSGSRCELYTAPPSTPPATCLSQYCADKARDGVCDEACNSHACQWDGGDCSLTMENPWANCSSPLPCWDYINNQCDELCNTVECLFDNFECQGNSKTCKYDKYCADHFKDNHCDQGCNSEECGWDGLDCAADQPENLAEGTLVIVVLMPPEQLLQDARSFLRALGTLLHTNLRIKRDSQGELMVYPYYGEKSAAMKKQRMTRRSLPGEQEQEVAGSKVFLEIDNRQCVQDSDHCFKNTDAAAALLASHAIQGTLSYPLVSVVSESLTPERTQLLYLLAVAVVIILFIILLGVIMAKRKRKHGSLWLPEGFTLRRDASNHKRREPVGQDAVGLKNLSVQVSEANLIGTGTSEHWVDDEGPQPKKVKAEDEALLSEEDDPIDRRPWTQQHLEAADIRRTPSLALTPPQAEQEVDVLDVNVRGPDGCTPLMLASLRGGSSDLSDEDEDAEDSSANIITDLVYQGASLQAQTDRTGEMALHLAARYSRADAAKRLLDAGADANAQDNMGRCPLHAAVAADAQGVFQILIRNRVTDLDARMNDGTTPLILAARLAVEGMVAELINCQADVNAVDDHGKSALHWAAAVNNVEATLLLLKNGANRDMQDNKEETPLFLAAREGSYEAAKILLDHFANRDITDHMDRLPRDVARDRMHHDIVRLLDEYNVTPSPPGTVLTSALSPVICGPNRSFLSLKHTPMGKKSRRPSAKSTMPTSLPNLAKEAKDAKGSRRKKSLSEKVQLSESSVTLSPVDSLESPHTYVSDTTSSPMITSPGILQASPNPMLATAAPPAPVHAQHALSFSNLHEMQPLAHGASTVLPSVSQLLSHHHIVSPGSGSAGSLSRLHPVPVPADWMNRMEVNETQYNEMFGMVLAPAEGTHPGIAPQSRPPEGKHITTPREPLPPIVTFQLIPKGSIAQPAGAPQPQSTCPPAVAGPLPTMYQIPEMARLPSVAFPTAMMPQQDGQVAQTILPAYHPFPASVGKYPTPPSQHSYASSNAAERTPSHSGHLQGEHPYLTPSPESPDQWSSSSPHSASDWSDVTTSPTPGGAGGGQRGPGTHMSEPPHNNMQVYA

Regarding `COc1cc2c(cc1OC)CN(C(=O)[C@@H]1[C@H]3C(=O)O[C@H](c4ccccc4)[C@H](c4ccccc4)N3[C@H](c3ccc(O)cc3)[C@@]13C(=O)Nc1ccccc13)CC2`, the composite z-score in assay [1] was 0.113; in assay [2] it was 0.797; in assay [3], -0.0614; in assay [4], 0.257; in assay [5], 0.171; in [6], 1.03. The composite z-score is 1.16 in assay [7]; 0.0729 in assay [9]; 0.0854 in [10]; 1.35 in assay [11]; 3.04 in [15]; -0.115 in assay [17]. The composite z-score in assay [18] is 0.497; in assay [19] it was 0.347; in [20] it was -0.115. The z-score in assay [8] is 0.421 (inactive); in assay [12] it was 0.27 (inactive); in assay [13], -0.0755 (inactive); in [14], 0.637 (inactive); in assay [16], 3.03 (inactive).
For `CC#CC(=O)Oc1ccccc1C=CC(=O)OCC`, the composite z-score in [1] was -0.156; in assay [2] it was -0.0011; in assay [3] it was -0.0268; in assay [4], 0.238; in assay [5], 0.53; in assay [6], 0.133. The composite z-score was 0.448 in assay [7]; 0.163 in assay [9]; -0.125 in assay [10]; 0.779 in assay [11]; 1.33 in assay [15]; -0.0549 in assay [17]. In addition, the results for the composite z-score in assay [18], in assay [19] and in [20] were 0.664, 0.225 and -0.0531, respectively. The z-score was 0.809 (inactive) in [8]; -2.32 (inactive) in assay [12]; -15.4 (active) in [13]; -2.16 (inactive) in [14]; 0.316 (inactive) in [16].
For `Cc1ccc(S[C@]2(C(=O)NCCCN(C)C)CC(=O)N(Cc3cc(C(F)(F)F)cc(C(F)(F)F)c3)[C@@H]2c2ccc(CO)cc2)cc1`, the composite z-score in assay [1] was -0.16; in assay [2], -0.594; in [3] it was -0.159; in assay [4], -0.145; in assay [5], -1.28; in [6], 0.494. The composite z-score in assay [7] is -0.624; in assay [9], -0.482; in [10], -0.0645; in assay [11], 0.383; in [15], 0.923; in assay [17], -0.0478. Moreover, the composite z-score was -0.768 in assay [18], -1.5 in assay [19] and -0.113 in assay [20]. Moreover, the z-score in [8] was 0.318 (inactive); in [12] it was -1.15 (inactive); in assay [13], -0.79 (inactive); in assay [14], -0.497 (inactive); in [16], -0.356 (inactive).
On to `CCOC(=O)C[C@H]1[C@H](OC(=O)c2ccc(C(=O)c3ccccc3)cc2)[C@@H](NC(=O)c2ccccc2)c2cc(OCCCO)ccc2N1C(=O)Cc1ccc(OC)cc1`, for which the composite z-score was 0.0814 in assay [1]; 0.128 in assay [2]; -0.0502 in [3]; 0.153 in assay [4]; 0.12 in assay [5]; -0.126 in [6]. Also, the composite z-score in [7] is 0.532; in assay [9], 0.0512; in [10], -0.0237; in assay [11], 0.355; in assay [15], 0.84; in [17], 0.0283. The composite z-score was 0.49 in assay [18], 0.0805 in assay [19] and -0.142 in assay [20]. Moreover, the z-score in assay [8] is -1.09 (inactive); in assay [12] it was 0.0572 (inactive); in [13], -0.682 (inactive); in assay [14], -0.0292 (inactive); in assay [16] it was 0.0663 (inactive).
As for `C=CCN1C(=O)[C@@]2(CC=C)N=C(c3ccc(OCCCO)cc3)O[C@H]2c2ccccc21`, the composite z-score in [1] is 0.529; in assay [2] it was 0.194; in assay [3], 0.0606; in assay [4], -0.0534; in assay [5] it was 1.38; in assay [6] it was 1.3. For the same compound, the composite z-score in assay [7] is 1.37; in assay [9], 0.835; in assay [10], -0.318; in [11], 1.54; in assay [15] it was 3.6; in assay [17], 0.357. Besides, the composite z-score in assay [18] worked out at 1.33; in [19] it was 0.874; in [20], 0.297. Besides, the z-score was -2.47 (inactive) in assay [8]; -3.69 (inactive) in assay [12]; -4.72 (inactive) in [13]; 0.764 (inactive) in assay [14]; 1.47 (inactive) in assay [16].
In the case of `CC1(C)C2C=C(C(O)C3C=CC4C(=O)NC(=O)C4N3Nc3ccc(Cl)cc3Cl)C[C@@H]1C2` (stereo not given in full), the composite z-score in [1] was found to be 1.16; in [2], 0.877; in assay [3], 0.0474; in assay [4], 0.519; in [5] it was 1.59; in [6], 1.5. The composite z-score in assay [7] was 0.867; in [9], 1.29; in assay [10] it was -0.104; in assay [11], 0.804; in assay [15] it was 1.33; in [17], 0.374. For the same compound, the composite z-score in assay [18] worked out at 0.178; in assay [19] it was 0.996; in assay [20] it was 0.279. In addition, the z-score in [8] was -0.505 (inactive); in assay [12], -7.63 (inactive); in assay [13] it was -6.77 (inactive); in [14] it was 0.722 (inactive); in assay [16] it was -2.98 (inactive).
In the case of `COc1ccc([Si](C)(C)[C@@H]2[C@@H](CC(=O)N3CCC[C@H]3CO)O[C@]3(C(=O)N(c4ccccc4)c4ccccc43)[C@H]2C)cc1`, the composite z-score in [1] is -0.527; in [2] it was 0.411; in [3] it was -0.122; in assay [4] it was 0.713; in assay [5], 0.907; in assay [6] it was 0.0499. In addition, the composite z-score in assay [7] was 1.11; in assay [9], 0.552; in assay [10], 0.21; in assay [11], 1.54; in assay [15], 2.37; in [17], -0.256. In addition, the composite z-score amounted to 0.999 in assay [18], 1.03 in assay [19] and 0.0436 in assay [20]. The z-score in assay [8] is -1.24 (inactive); in [12], -1.57 (inactive); in assay [13], -0.589 (inactive); in [14], -1.79 (inactive); in assay [16] it was 2.79 (inactive).
In the case of `C=CCOC(=O)[C@@H]1[C@H]2C(=O)O[C@H](c3ccccc3)[C@H](c3ccccc3)N2[C@H](c2ccc(OCCOC(=O)[C@@H]3C[C@@H]4C(=O)NCC(=O)N4[C@@H]3c3ccc(O)cc3)cc2)[C@@]12C(=O)Nc1ccc(I)cc12`, the composite z-score was -0.415 in [1]; 0.778 in assay [2]; 0.0428 in [3]; 0.371 in assay [4]; 0.364 in assay [5]; 1.04 in [6]. Moreover, the composite z-score in [7] was 1.26; in assay [9] it was 0.0347; in assay [10], -0.0391; in [11] it was 1.55; in assay [15], 2.54; in assay [17], -0.171. Besides, the composite z-score in assay [18] is 1.58; in assay [19], 0.859; in [20], -0.154. Also, the z-score was 1.12 (inactive) in [8]; 0.218 (inactive) in assay [12]; 0.985 (inactive) in assay [13]; 2.85 (inactive) in [14]; 0.5 (inactive) in assay [16].
For the compound `NC(=O)NCC#Cc1ccc2c(c1)[C@]1(C(=O)N2)[C@H](c2ccc(O)cc2)N2[C@H](c3ccccc3)[C@H](c3ccccc3)OC(=O)[C@H]2[C@@H]1C(=O)O`, the composite z-score is 0.741 in assay [1]; -0.935 in assay [2]; -0.176 in assay [3]; -0.225 in [4]; -0.897 in assay [5]; 1.08 in assay [6]. Further, the composite z-score in assay [7] was -0.224; in assay [9], -0.0113; in assay [10] it was -0.457; in assay [11] it was -0.019; in assay [15], 0.966; in assay [17], -0.255. For the same compound, the composite z-score in [18] is -0.581; in assay [19], -0.156; in assay [20], -0.191. Also, the z-score in assay [8] was 0.473 (inactive); in [12], 0.801 (inactive); in [13], -0.0898 (inactive); in assay [14] it was 0.607 (inactive); in assay [16], -0.504 (inactive).
